Laboratory results: PubChem BioAssay AID808 (Columbia University Molecular Screening Center, 2007)
About 180 (0.19%) of roughly 93,000 compounds were called active.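 The calls were made as follows: active = activation above the screen mean plus 3 SD, with well images confirming the hit on visual review (cut at about 28% in these data, passing the limit was not always enough); inconclusive = activation above that limit but images do not confirm it; inactive = activation not above that limit.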 Only a selection was taken, and actives are over-represented in it overall.

Test: potentiators of TNFa-induced VCAM1 expression, primary screen, imaging, HUVEC, TNFa stimulus, immunofluorescence (AID 808);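 also: signal is the number of cytoplasmic VCAM-1 stained grains per positive cell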
Conditions: HUVEC TNFa-stimulated VCAM-1 immunofluorescence, high-content imaging; at 2 µM; active compounds read high; scaled per plate to unstimulated/TNFa-only wells

Row | Compound | activation
1 | Cc1cccc(C)c1OC(=O)CSc1nnc(-c2ccccc2)o1 | 3.9% (inactive)
2 | CCOc1ccc(OCc2ccc(C(=O)Nc3cccc(C)n3)o2)cc1 | 9.1% (inactive)
3 | COc1ccc(F)cc1S(=O)(=O)Nc1ccc2c(c1)OCO2 | 22.9% (inactive)
4 | CCOC(=O)NCc1ccc2c(c1)OCO2 | -8.2% (inactive)
5 | C=CCn1c(N)c(C(=O)OCC(C)C)c2nc3ccccc3nc21 | -94.4% (inactive)
6 | NC(=O)CCCC1=NS(=O)(=O)c2ccccc2N1 | 2.1% (inactive)
7 | NS(=O)(=O)c1cccnc1Nc1cccc(Cl)c1 | 4.4% (inactive)
8 | CC(N)C12CC3CC(CC(O)(C3)C1)C2 (stereo unspecified) | 1% (inactive)
9 | Cc1cccc(N=C2NC(=O)CS2)c1C | -97.1% (inactive)
10 | Cc1nc2nc[nH]n2c(=O)c1NC(=O)c1cccc(OCC(C)C)c1 | -5.4% (inactive)
11 | O=[N+]([O-])c1ccccc1/C=N/n1c(COc2ccccc2)n[nH]c1=S | -14.7% (inactive)
12 | CCCOc1cc(C)c(S(=O)(=O)n2nnc3ccccc32)cc1C | 45.5% (active)
13 | CCCNC(=O)Nc1ccccc1C(=O)Nc1ccc(OC)cc1 | -2.4% (inactive)
14 | CCCN1Cc2cccc(C(=O)Nc3ccc(S(=O)(=O)N4CCCCCC4)cc3)c2C1=O | 1.5% (inactive)
15 | CN(C)CCCn1c(N)c(C#N)c2nc(C#N)c(C#N)nc21 | -7.9% (inactive)
16 | Cc1c(Nc2cc(N3CCCC(C)C3)c3nonc3c2[N+](=O)[O-])c(=O)n(-c2ccccc2)n1C (stereo unspecified) | -5.2% (inactive)
17 | O=C(O)c1ccc(COc2c(F)c(F)cc(F)c2F)o1 | 1.5% (inactive)
18 | O=C(c1ccco1)N1CCN(C(=O)C2c3ccccc3Oc3ccccc32)CC1 | -5.9% (inactive)
19 | Cc1cccc(C(=O)NCCCN2CCCC2=O)c1 | 26% (inactive)
20 | COc1cc(OC)c(C(=O)NC2CCCCCC2)cc1OC | -3.2% (inactive)
21 | Cc1cccc(C)c1N1CCN(S(=O)(=O)N2CCOCC2)CC1 | -11.4% (inactive)

Row | Compound | activation
22 | COc1cc(-c2nc(-c3ccncc3)no2)cc(OC)c1OC | 1.5% (inactive)
23 | NNC(=O)C1CCCn2c1nc1sc3c(c1c2=O)CCCC3 (stereo unspecified) | -4.7% (inactive)
24 | COc1ccccc1C(=O)C(O)c1ccccc1OC (stereo unspecified) | 4.6% (inactive)
25 | CCCNS(=O)(=O)c1ccc(CCC(=O)NCc2cccnc2)cc1 | 34.1% (inactive)
26 | O=C(COC(=O)C12CC3CC(CC(C3)C1)C2)NCc1ccco1 | 3.3% (inactive)
27 | COc1ccc(OC)c(NC(=O)CCN2CCC(C)CC2)c1 | 1.4% (inactive)
28 | CCN(CC(=O)NC(C)C)C(=O)CCNC(=O)c1ccc(Cl)cc1 | -9.6% (inactive)
29 | COc1ccc(Nc2cc(=O)oc3ccccc23)cc1 | -88.9% (inactive)
30 | O=C(OCC(=O)N1CCCC1)c1ccco1 | -4.1% (inactive)
31 | O=C(Cc1ccc(-n2c(=O)[nH]c3ccccc3c2=O)cc1)N1CCN(c2cccc(Cl)c2)CC1 | -1.2% (inactive)
32 | C/C(=C\C(=O)c1ccccc1)Nc1cccc(O)c1 | 2.2% (inactive)
33 | Cn1cnc([N+](=O)[O-])c1Nc1ccccc1O | 17.4% (inactive)
34 | CCC(=O)Nc1ccc(S(=O)(=O)NCC2CCCO2)cc1 (stereo unspecified) | -5.4% (inactive)
35 | O=C(c1ccc(Cl)cc1)c1ccc(OCC(O)CN2CCCCC2)cc1 (stereo unspecified) | -0.9% (inactive)
36 | O=C(COc1ccc2ccccc2c1)N1CCN(C(=O)c2cccs2)CC1 | -21.6% (inactive)
37 | CCCCN(C)C(=O)C1CCN(Cc2ccccn2)CC1 | 35.5% (active)
38 | CCn1c(NC(=O)c2ccccc2)c(-c2cccs2)c(=O)c2ccccc21 | -8.7% (inactive)
39 | O=C(NCc1cccnc1)Nc1ccccc1F | 10.6% (inactive)
40 | CC(=O)c1cc(NC(=O)c2ccccc2)c(=O)oc1/C=C/N(C)C | 16.1% (inactive)
41 | CCC(=O)NCCc1nc2ccccc2n1CC | -6.7% (inactive)
42 | CCOC(=O)N1CCN(C(c2cccnc2)c2ccc3cccnc3c2O)CC1 (stereo unspecified) | -10% (inactive)

Row | Compound | activation
43 | COc1ccc(C(=O)OCC(=O)NCC2CCCCC2)cc1S(=O)(=O)N1CCCc2ccccc21 | -5.3% (inactive)
44 | Cc1ccc(-c2csc(NC(=O)c3cccs3)n2)cc1 | 5.6% (inactive)
45 | CC(=O)c1cnn(-c2cc(Oc3ccc(F)cc3)ncn2)c1C | 50.8% (active)
46 | COc1ccccc1NC(=O)CSc1nnc(Cn2nnc(-c3ccccc3)n2)n1-c1ccccc1 | 11.3% (inactive)
47 | CN(C)S(=O)(=O)c1ccc(N2CCCC2)c(C(=O)NCc2ccccc2)c1 | -5.1% (inactive)
48 | Nc1cc(=O)nc(SCc2ccccc2)n1Cc1ccco1 | -95% (inactive)
49 | CC(=O)c1ccc(OCCN2CCOCC2)cc1 | -16.7% (inactive)
50 | Cc1c(-c2ccccc2)nc(N)c(C#N)c1-c1cccs1 | -3.7% (inactive)
51 | Cc1ccc(C)c(NC2=NCC(=O)N2c2ccc3c(c2)OCCO3)c1 | 21.9% (inactive)
52 | C=CCn1c2ccccc2c2nnc(SC(CC)C(=O)Nc3nc(C)c(C(=O)OCC)s3)nc21 (stereo unspecified) | 10% (inactive)
53 | COc1ccc(/C=N/Nc2nc3ccccc3o2)cc1OC | 32.9% (active)
54 | C=CCn1c(Cn2nnc3ccccc32)nnc1SCC(=O)N/N=C/c1cc(Br)cc(OC)c1O | 1.7% (inactive)
55 | Cn1cc([N+](=O)[O-])c(C(=O)Nc2ccc3c(c2)OCCO3)n1 | -36.8% (inactive)
56 | O=C(Nc1nncs1)c1ccccc1NS(=O)(=O)c1cccs1 | 5.4% (inactive)
57 | CC(CCc1ccccc1)NC(=O)c1ccc(Br)o1 (stereo unspecified) | -95.4% (inactive)
58 | COC(=O)c1c(-c2cccs2)csc1NC(=O)CSc1ncnc2sc(C)c(C)c12 | 1.8% (inactive)
59 | c1ccc(CSc2nnc(-c3ccco3)n2Cc2ccccc2)cc1 | 1.1% (inactive)
60 | CC(C)OC(=O)c1cc(NC(=O)C2C3CCC(O3)C2C(=O)O)cc(C(=O)OC(C)C)c1 (stereo unspecified) | 15.7% (inactive)
61 | CCC(=O)c1ccc(OCC(O)CN2CCN(c3cccc(C(F)(F)F)c3)CC2)cc1 (stereo unspecified) | 4.1% (inactive)
